Measurements as given in PubChem BioAssay (Tox21).
Records with an inconclusive call do not appear. Activity calls are given as the source filed them. Calls follow the shape of the dose curve; as a rule, active = well fitted cell-killing curve with a large enough effect in the repeat runs; inconclusive = weak or mixed curves, or effect the other way; inactive = flat fitted curve, though single readings scatter.

Assay: qHTS assay to identify small molecule agonists of the TGF-beta/Smad signaling pathway - cell viability counter screen (AID 1346829); also: top concentration of the series differs between compounds; nearly all actives have a fitted effect of over 45% in size
Settings: SBE-bla HEK293T viability, CellTiter-Glo luminescence, 5 h; series mostly up to 76.8 µM; activity change, negative = cytotoxicity: at the top concentration
Excerpt: National Center for Advancing Translational Sciences [NCATS]
NIH Chemical Genomics Center [NCGC]
U.S. Environmental Protection Agency [EPA]
National Institutes of Environmental Health Sciences [NIEHS]
National Toxicology Program [NTP]
U.S. Food and Drug Administration [FDA]
Transforming growth factor beta (TGF-beta) superfamily consists of a large number of structurally related dimeric proteins that act as hormones or local mediators in regulating a wide range of biological functions. This superfamily includes TGF-betas themselves, the bone morphogenetic proteins (BMPs) and the activins. These ligands induce oligomerization of serine/threonine receptor kinases and phosphorylate the cytoplasmic signaling molecules of Smad protein family. CellSensor SBE-bla HEK 293T cell line (Life Technologies, Carlsbad, CA), responsive to TGF-beta was used to screen Tox21 10K compound library for identification of agonists/antagonists of the Smad signaling pathway. This cell line contains a beta-lactamase reporter gene under control of the Smad binding element (SBE) stably integrated into HEK 293T cells. Also cytotoxicity of the compounds was tested in parallel by measuring the cell viability using CellTiter-Glo assay system in the same wells.
Tox21 Assay Protocol Summary:
SBE-bla HEK 293T cells were dispensed at 4,000/well in 6 uL of assay medium into black wall/clear-bottom 1536-well plates using a Multidrop Combi (ThermoFisher Scientific, Waltham, MA) dispenser. After the assay plates were incubated at 37 C and 5% CO2 for an overnight, 23 nL of compounds dissolved in DMSO, positive controls or DMSO only was transferred to the assay plate by a Pintool station (Kalypsys, San Diego, CA). The assay plates were incubated at 37 C and 5% CO2 for 5 hr. One uL of LiveBLAzer B/G FRET substrate (Life Technologies) was added using a Flying Reagent Dispenser (FRD, Aurora Discovery, San Diego, CA) and the plates were incubated at room temperature for 2 hr. Fluorescence intensity (405 nm excitation, 460 nm and 530 nm emissions) was measured using an Envision plate reader (PerkinElmer, Shelton, CT). For cytotoxicity read, 4 uL of CellTiter-Glo reagent (Promega Corporation, Madison, WI) was added to each well of the assay plates using FRD. After 30min incubation at room temperature, the luminescence intensity was measured using ViewLux plate reader (PerkinElmer).
% is scaled to controls: 0 for no effect and ±100 for the full control effect.

Row | SMILES | activity change, negative = cytotoxicity
1 | CC(S)C(C)S (stereo not given) | -0.183% (inactive)
2 | COC(=O)c1cccc(Cl)c1 | -5.48% (inactive)
3 | CCNC(=O)NCc1cccc(Cl)c1 | 1.03% [at 35.3 µM] (inactive)
4 | COP(=O)(O)OP(=O)(O)OC | 0.822% (inactive)
5 | CC(C)c1ccc(C=O)cc1 | 2.41% (inactive)
6 | Cc1c(NC(=O)c2cccnc2)c(=O)n(-c2ccccc2)n1C | 9.84% [at 35.3 µM] (inactive)
7 | CSc1cnccn1 | -8.07% (inactive)
8 | O=C1c2ccccc2C(=O)c2cc(Cl)ccc21 | 7.07% [at 6.97 µM] (inactive)
9 | C=CC/C=C/C | 1.51% (inactive)
10 | COc1cc(OC)nc(O[C@H](C(=O)O)C(OC)(c2ccccc2)c2ccccc2)n1 | 17.7% [at 35.3 µM] (inactive)
11 | C/C(CC(C)C)=N\O | 21.6% (inactive)
12 | CC(=O)O[C@H]1C[C@@H]2CC[C@@]1(C)C2(C)C | 13% (inactive)
13 | OC[C@@H](O)C(O)[C@@H](O)CO (stereo not given in full) | -2.41% (inactive)
14 | CCCCOCCOC(=O)COc1ccc(Cl)cc1Cl | -11.3% (inactive)
15 | Cc1ccc(C(=O)O)cc1[N+](=O)[O-] | -1.36% (inactive)
16 | CCCC(=O)Nc1ccc(OCC(O)CNC(C)C)c(C(C)=O)c1 (stereo not given) | 8.93% [at 35.3 µM] (inactive)
17 | CC(=O)OC(C)=O | -3.63% (inactive)
18 | CC(C)NC(=O)c1ccc(C=O)cc1 | 10.7% [at 35.3 µM] (inactive)
19 | COC(C)(OC)OC | 4.41% (inactive)
20 | COc1nc(N)nc2nc[nH]c12 | -11% (inactive)

Row | SMILES | activity change, negative = cytotoxicity
21 | CCC(C)C(C)=O (stereo not given) | -0.747% (inactive)
22 | CC(=O)Nc1ccc(OC(=O)c2ccccc2OC(C)=O)cc1 | -12.5% [at 35.3 µM] (inactive)
23 | Cn1nnc2c(C(N)=O)ncn2c1=O | -18.2% [at 35.3 µM] (inactive)
24 | CC1CCc2c(N3CCC(O)CC3)c(F)cc3c(=O)c(C(=O)O)cn1c23 (stereo not given) | 0.254% [at 35.3 µM] (inactive)
25 | COc1cc2c(cc1OC)C(=O)C(CC1CCN(Cc3ccccc3)CC1)C2 (stereo not given) | 11.3% [at 35.3 µM] (inactive)
26 | O/N=C/C=N/O | -4.02% (inactive)
27 | CCCCCCCCCCCCCCCCCC#N | -7.91% (inactive)
28 | C[C@H]1[C@@H](c2ccccc2)NC(=O)N1C | 11% (inactive)
29 | OCCN1CCOCC1 | -1.74% (inactive)
30 | Cc1cc(-c2ccccc2)nnc1NCCN1CCOCC1 | 3.13% [at 35.3 µM] (inactive)
31 | CN1CCOC(c2ccccc2)c2ccccc2C1 (stereo not given) | 0.209% [at 35.3 µM] (inactive)
32 | CC1c2ccccc2CN1NC(=O)c1ccc(Cl)c(S(N)(=O)=O)c1 (stereo not given) | -0.573% [at 35.3 µM] (inactive)
33 | O=NN(CCCl)C(=O)NC1CCCCC1 | -19.2% [at 35.3 µM] (inactive)
34 | CCCC(CC)c1ccccc1 (stereo not given) | -0.0888% (inactive)
35 | CCOC(CN1CCN(CC(C)C(=O)c2ccccc2)CC1)c1ccccc1 (stereo not given) | -11.2% [at 15.8 µM] (inactive)
36 | COc1ccc2c(c1)c1c3n2CCN(C)C3=NCC1 | 3.73% [at 35.3 µM] (inactive)
37 | O=C(CN1CCNCC1)NC1CCCCC1 | -3.96% [at 35.3 µM] (inactive)
38 | CC(C)Cn1cnc2c1c(=O)n(C)c(=O)n2C | 10.3% [at 35.3 µM] (inactive)
39 | CCCCCC/C=C/C(=O)OC | -2.8% (inactive)
40 | C/C(=C1\CCOC(=O)S1)N(C=O)Cc1cnc(C)nc1N | -1.83% [at 35.3 µM] (inactive)
